D3 ag: agonists of human D3 dopamine receptor; P35462; D3R DiscoveRx beta-arrestin cells, luminescence, 90 min; 410,000 tested, 0.58% active; max activation, %; AID 652048; in the data active = max activation above about 30%; also: 0% is about no effect
Target sequence (P35462 whole entry, looked up): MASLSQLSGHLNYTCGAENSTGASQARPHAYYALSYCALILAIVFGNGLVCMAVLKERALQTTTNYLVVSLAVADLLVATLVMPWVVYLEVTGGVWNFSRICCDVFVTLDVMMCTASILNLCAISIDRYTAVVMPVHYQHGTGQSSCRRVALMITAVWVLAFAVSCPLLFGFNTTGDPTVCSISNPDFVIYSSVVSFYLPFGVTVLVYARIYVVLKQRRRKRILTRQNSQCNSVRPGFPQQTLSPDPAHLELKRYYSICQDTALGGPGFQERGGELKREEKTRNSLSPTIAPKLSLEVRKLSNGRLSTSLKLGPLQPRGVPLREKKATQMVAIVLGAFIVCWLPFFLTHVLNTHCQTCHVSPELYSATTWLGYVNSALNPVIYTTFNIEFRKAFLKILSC
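Cells at 1500/well, incubated overnight, then treated with pinned compounds (dopamine as control) for 90 min at 37 degrees C. DiscoveRx reagent added for 30 - 60 minutes at room temperature; luminescence read.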
D1 ag: human D1 receptor agonism. HEK293 T-REx D1 cells, calcium flux, agonist mode. activation, % at 2 µM. 360,000 tested, 1% active; in the data active = activation above about 30%; also: 0% is about no effect
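Inducible HEK293 T-REx D1 cells, force-coupled to calcium signalling, were plated at 4000 cells/well with tetracycline and held overnight at 30 C. After no-wash calcium dye loading, compound-evoked calcium rise over 180 s flagged agonists.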
D1 potentiator: potentiators of human D1 dopamine receptor. P21728. HEK293 TREx D1 cells, calcium flux, dopamine EC20 potentiation. potentiation, % at 10 µM. 360,000 tested, 0.036% active; in the data active = potentiation above about 30%; also: 0% is about no effect
Chronic BCR inh: chronic active BCR signaling inhibition; 340,000 tested, 0.05% active; AID 493014; ABC-DLBCL IkBa-CBG/CBR reporter, luminescence ratio, 4 h; Potency, µM (highest dose often 46.1 µM), for the others: at the highest dose activity change, negative = inhibition, most hits filed as inhibitors; active = well fitted inhibition curve with a large enough effect in the signal ratio, with a control signal flat, not every such curve was filed as active; inconclusive = small, poorly fitted or top-dose-only effect, or effect the other way, or a change in a side signal; the % refers to the signal ratio;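 also: potency is read from the fitted curve at half-maximal effect; plate controls were basal doxycycline-induced cells for no effect and cells given 10 µM MG132 for full effect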
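Doxycycline induced both beetle luciferases in TMD8 lymphoma cells; IKK-driven degradation limits the IkappaBalpha-fused green signal, while red luminescence normalises for cell number and nonspecific effects. Compounds tested up to 46 uM, 4 hrs.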
DRD3 antagonist: blocks the human D3 dopamine receptor. D3R cells, DiscoveRx beta-arrestin luminescence, antagonist mode; hits give low values. max response, negative = inhibition, %. 360,000 tested, 2.5% active; in the data active = max response below about -50%; inconclusive = no clear call, values can overlap the other calls; also: % is scaled to controls: 0 for no effect and ±100 for the full control effect
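Cells expressing the human receptor were seeded at 1500 cells/well, incubated overnight at 37 degrees C in 5% CO2, then exposed to library compounds with dopamine controls for 90 minutes at 37 degrees C before luminescent detection.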
D1 antag: blocks dopamine activation of the human D1 receptor; P21728; HEK293 TREx D1 cells, calcium flux, dopamine EC80; hits give low values; activity change, negative = inhibition, % at 10 µM; 360,000 tested, 3.2% active; AID 504652; in the data active = activity change below about -30%; also: % is scaled to controls: 0 for no effect and ±100 for the full control effect
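Tetracycline-induced HEK293 Trex D1 cells, force-coupled to calcium, dye-loaded; compounds added and read 180 s, then EC80 dopamine added and calcium flux tracked kinetically another 180 s.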
Active calls of the source: *; ? = inconclusive; . = not tested or not shown; ! = not active in a repeat. An excerpt weighted towards active compounds, which were near 6% of everything screened.

SMILES	D3 ag	D1 ag	D1 potentiator	Chronic BCR inh	DRD3 antagonist	D1 antag
Cc1cc(Br)ccc1NC(=O)CCSc1ccccc1	0.8	1.2	-1.6	7.6%	7.7	0.6
CCCCCCCCCn1c2c(c(=N)c3c1CCC3)CCC2	-3.3	-2.0	-0.7	?	-55.6*	21.3
COc1ccc(-c2oc3cc(O)c(OC)c(O)c3c(=O)c2OC)cc1	-16.0	-1.0	-7.5	?	7.7	-30.2*
CCN1CCN(C(=O)c2ccc3c(c2)N(Cc2ccccc2)C(=O)c2ccccc2S3=O)CC1 (centres undefined)	-13.2	1.5	-8.2	?	-56.0*	0.2
COc1cc(OC)cc(C(=O)N[C@@H](CCSC)c2nc3ccccc3[nH]2)c1	-6.9	-0.1	-1.9	?	-56.0*	-18.7
c1ccc(Cc2nnc3sc(Nc4ccccc4)nn23)cc1	26.0	6.0	-13.1	0.8%	-20.6	-44.6*
N#C/C(=C\c1ccc(-c2cc(Cl)ccc2Cl)o1)C(=O)Nc1ccccc1C(=O)O	33.5*	0.7	-0.6	.	.	1.1
CN1CCN(C(=S)NCCc2ccccc2)CC1	-15.8	4.3	-1.4	?	-87.1*	0.6
COC(=O)CC1Oc2ccc(F)cc2-n2cc(-c3ccc(C)cc3)nc21 (centres undefined)	-14.5	0.3	-4.5	.	.	-1.5
CN1c2ccc([N+](=O)[O-])cc2N(C)C1(C)c1ccccc1 (centres undefined)	-20.2	10.1	-3.1	?	-62.1*	-14.8
CC(=O)N1CCCc2cc(S(=O)(=O)N3CCCC(C(=O)Nc4cc(C)ccc4C)C3)ccc21 (centres undefined)	5.1	0.9	-2.9	1.3%	16.8	-0.6
CC(=O)c1ccc(S(=O)(=O)NCCCC(=O)N(C)Cc2ccc3c(c2)OCO3)cc1	-8.3	7.2	-8.8	-0.3%	0.7	-56.5*
CS(=O)(=O)N(CC(=O)NCc1ccccc1)C1CCCCC1	4.2	-1.1	-13.9	-19.1%	10.5	-61.4*
COc1ccc(-c2csc(C(NC(C)=O)c3ccc(F)c(F)c3)n2)cn1 (centres undefined)	-2.9	.	.	.	-8.0	.
COC(=O)c1ccc(CN2CCC(Oc3ccc(C(=O)N4CCCCC4)cc3)CC2)cc1	-5.9	.	.	.	?	.
c1ccc(CNCc2nnc(-c3cc4ccccc4[nH]3)s2)cc1	.	-0.2	-6.2	.	.	10.2
COC(=O)c1ccncc1N	-9.1	0.7	-6.7	1.5%	-11.0	.
Cc1cc(C)c2sc(NC(=O)c3ccc(S(=O)(=O)N4CCOCC4)cc3)nc2c1	-8.0	-0.2	4.3	.	.	-10.2
COc1cc(NS(=O)(=O)c2cc3c(cc2C)N(C)CCO3)cc(OC)c1OC	-10.2	-1.7	-1.4	.	.	-4.9
O=S1(=O)CCOC[C@H](c2ccccc2)N1Cc1cccc(Cl)c1	-13.1	3.0	-5.4	-0.8%	-59.5*	2.3
Cc1cc2nc(-c3ccccc3Br)n(/C=C(\c3ccccc3)n3c(=O)[nH]c4ccccc43)c2cc1C	-5.5	.	.	.	?	.
COc1ccc(N(CC(=O)Nc2cccc(Cl)c2C)S(=O)(=O)c2c(C)nn(C)c2C)cc1	1.9	3.0	-0.9	.	.	9.9
Cc1ccc(C(=O)c2cn(Cc3cccc(F)c3)c3nc(C)ccc3c2=O)cc1	-3.7	1.7	0.1	.	.	-8.9
Cc1cccn2c(=O)nc(SCC(=O)N3CCCCC3)nc12	-5.2	0.6	-0.7	?	23.7	-2.5
Cc1c(N=C2SC(CC(=O)Nc3ccccc3)C(=O)N2CCN2CCOCC2)c(=O)n(-c2ccccc2)n1C (centres undefined)	-3.9	1.9	-0.7	-13.5%	8.7	-51.5*
SMILES	D3 ag	D1 ag	D1 potentiator	Chronic BCR inh	DRD3 antagonist	D1 antag
O=C(NCc1ccc2c(c1)OCO2)C1CCC(CNS(=O)(=O)c2cccc3nsnc23)CC1 (centres undefined)	3.2	0.5	.	3.7%	-7.2	-51.7*
CC(C(O)c1ccc(O)cc1)N1CCC(Cc2ccccc2)CC1 (centres undefined)	-91.3	6.8	-2.6	?	-88.4*!	-50.4*
Cc1ccc(NC(=O)Cc2nn(C)c(=O)c3ccccc23)cc1F	5.5	16.7	-5.8	-0.1%	13.7	-66.2*
Cc1nc2ccn(Cc3cccs3)c(=O)c2cc1C(=O)N1CCN(c2ccccc2F)CC1	-9.7	3.6	-5.5	.	.	19.2
CCOC(=O)c1ccccc1NC(=O)N1CCC(N2CCN(Cc3ccccc3)C(=O)C2=O)CC1	1.3	1.3	-3.3	1.9%	.	-12.8
CCc1ccc(NC(=O)c2cc(S(=O)(=O)N3CCCCCC3)ccc2F)cc1	1.6	2.5	-0.8	5.8%	.	-9.5
Cc1cccc(Cn2cccc2CNS(=O)(=O)c2ccc(C)c(C)c2)c1	1.4	19.5	0.2	.	.	-7.3
COc1cc(OC)cc(C(=O)NCC(=O)Nc2ccc(C)c(Cl)c2)c1	-22.6	7.0	2.5	-6.0%	-25.8	7.0
CC(=O)N1CCCc2cc(S(=O)(=O)N3CCCC(C(=O)Nc4ccccc4C)C3)ccc21 (centres undefined)	6.3	1.6	-4.7	5.5%	3.5	-36.6*
O=C(NCCS(=O)(=O)NCc1ccccc1Cl)c1ccc2c(c1)OCO2	0.2	0.0	-12.8	-13.3%	6.8	-35.1*
Cc1ccccc1C(C(=O)NCc1ccco1)N(CC1CCCO1)C(=O)Cn1nnc2ccccc21 (centres undefined)	1.1	-0.2	0.7	3.6%	-0.3	-14.0
Oc1ccc(CNCC2COc3ccccc3O2)cc1 (centres undefined)	3.5	5.2	-2.5	9.8%	-72.8*	-26.2
COc1cc(/C=C2/SC(=S)N(CC3CCCO3)C2=O)ccc1O (centres undefined)	-7.0	87.2*	2.5	?	60.5	-0.9
O=C(CN1CCN(c2ccccc2F)CC1)c1ccc2cc[nH]c2c1	-3.0	4.7	-7.5	-4.4%	-63.3*	-26.1
O=C1C(=O)N(C2CCN(C(=O)c3ccc(F)cc3)CC2)CCN1Cc1ccc(F)cc1	22.3	1.6	-3.5	.	.	-3.5
CCn1cc(C(=O)NCCC(C)C)c(=O)c2cc(F)c(N3CCN(C(=O)c4ccco4)CC3)cc21	3.6	0.5	2.6	0.8%	11.5	7.2
O=C(N/N=C/c1cc(Cl)cc([N+](=O)[O-])c1O)c1ccc2c(c1)OCO2	-26.0	-1.9	12.4	-20.4%	-67.3*	-12.4
CCOC(=O)C1CCCN(S(=O)(=O)c2ccc(N3CCCCS3(=O)=O)cc2)C1 (centres undefined)	-6.3	1.8	-0.1	.	.	-16.9
COc1ccc(CNC(=O)CCCc2nnc3n(CCC(C)C)c(=O)c4sccc4n23)cc1	-19.6	6.1	-2.6	.	.	4.2
C=CC1=C(C)C2=CC3=NC(=C(CC(=O)[O-])C4=NC(=C(C)C4=C([O-])[O-])C=c4[n-]c(c(C)c4CC)=CC1=N2)C(CCC(=O)[O-])C3C.[Cu+2].[Na+].[Na+].[Na+] (centres undefined)	-19.6	.	.	.	.	.
CCOC(=O)C1OC1(c1ccccc1)c1ccccc1 (centres undefined)	5.3	.	.	.	-11.3	.
COc1ccc(C(=O)NNC(=O)C(NC(=O)c2cc(OC)cc(OC)c2)C(C)C)cc1 (centres undefined)	-1.4	1.2	-4.2	-4.6%	10.9	-39.3*
CC(C)(C)c1ccc(C(=O)OCCN2CCCCC2)cc1	-6.1	10.0	-4.8	-1.3%	-20.4	-3.2

Compound activity (PubChem)
